# aSyn 5UTR act = Activators working through SNCA 5'UTR binding (MLPCN). activity score, % (tested at 7.5 µM), hits read low. 7.1% of 300,000 active. alpha-synuclein 5'UTR reporter, activators screen; in the data active = activity score below about -60%
# * marks the source's active call; other numbers are inactive results. The list is a sample of the results.
SMILES,aSyn 5UTR act
CCC(=O)Oc1ccc(C(=O)Nc2ccc([N+](=O)[O-])cc2)cc1,-169.7*
Cc1ccc(NC(=O)c2ncc(Cl)c(Cl)c2Cl)cc1C,-164.1*
O=C1CCCC2=C1C(c1ccco1)Nc1ccc(C(=O)c3ccccc3)cc1N2 (stereo not given),-81.1*
Fc1ccc(/C=N/Nc2ccccn2)cc1,-119.6*
CCOc1cc(/C=N/Nc2cc(C)nc(-n3nc(C)cc3C)n2)ccc1O,68.3
O=C(COC(=O)c1ccccc1Cc1ccccc1)Nc1ccc(SC(F)F)cc1,-109.3*
Brc1c(CSc2nc3ccccc3s2)nc2ncccn12,-109.6*
O=C(O)c1ccccc1C(=O)Nc1ccc(Oc2cccc3ccccc23)cc1,94.4
COc1ccccc1C1=NOC(C)(c2sc(-c3ccc(Cl)cc3)nc2C)C1 (stereo not given),-69.8*
NC(=O)c1c(NC(=O)c2cccs2)sc2c1CCCCCC2,-121.6*
CCOC(=O)c1sc(=NC(=O)c2c(F)cccc2F)n(C)c1C,-103.5*
COCn1c(-c2ccc(OC)c(OC)c2)nc2ccccc21,-105.6*
Clc1nccnc1N/N=C/c1ccc(Br)cc1,-106.0*
O=C(NCCCn1ccnc1)c1cc2ccccc2oc1=O,-65.0*
CCOC(=O)Cc1cc(-c2ccc(OC)cc2)nc2ccc3ccccc3c12,-117.1*
O=C1c2ccccc2C(=O)c2[nH]c(=O)[nH]c21,93.0
COC(=O)c1sc(NC(=O)/C=C/c2ccc(C)o2)nc1C,-65.4*
O=C(NC(=S)Nc1ccc(CN2CCCCC2)cc1)c1cccc(OCc2ccccc2)c1,-64.6*
O=C(NC(=S)Nc1ccccn1)c1cccc([N+](=O)[O-])c1,-89.3*
Cn1nc(OC(=O)Nc2ccc(Cl)cc2)cc1C(F)(F)F,-85.0*
Nc1nc(-c2cc3ccccc3o2)cs1,-131.8*
O=C(c1ccccc1)c1c[nH]c2cc3c(cc2c1=O)OCCO3,-67.1*
C(=C\c1cc(/C=C/c2ccccc2)ncn1)/c1ccccc1,-144.9*
Cc1cc2oc3ccc(NCCCN4CCOCC4)cc3c(=O)c2cc1C,-96.7*
S=C(Nc1ccc(Br)cc1)NC1CCCC1,-123.6*
SMILES,aSyn 5UTR act
CC(C)(C)C(=O)Nc1nc(-c2ccc3c(c2)OCO3)cs1,-146.9*
CC(C)(C)c1ccc(C(=O)NC(=S)Nn2cnnc2)cc1,-76.3*
Cn1c(CN2CCCC2)nc2cc(NC(=O)c3cccs3)ccc21,-76.4*
CCn1c(SCc2ccccc2Cl)nc2ccccc21,-96.9*
CC(=O)Nc1cccc(C(=O)/C=C/c2ccc(C)cc2)c1,-123.3*
COc1ccccc1CNS(=O)(=O)c1ccc(-c2cc(C)no2)cc1,80.0
C/C(=N/OC(=O)C1CC1)c1cc(-c2ccc(Cl)cc2)no1,-133.0*
Cc1cc(N2CCN(C)CC2)ccc1NC(=O)c1c2c(nc3ccccc13)CCN(Cc1ccccc1)C2,91.6
COc1ccccc1-c1nnc(SCC(=O)OC(C)C)o1,-82.7*
Nc1c2c(=O)oc(-c3ccccc3)cc2nn1-c1ccccc1,-181.5*
COC(=O)c1sccc1NC(=O)/C=C/c1ccc(Cl)cc1Cl,-205.5*
CC(=O)Nc1ccc(SCC(=O)Nc2sccc2C#N)cc1,-111.1*
COc1ccc(/C=C/C(=O)c2cc3c(cc2N)OCO3)cc1,-182.8*
NC(=O)c1ccc(-c2ncc(-c3ccccc3)o2)cc1,-68.3*
COc1ccc(CCNc2nc3ccccc3n3nnnc23)cc1OC,-105.7*
O=C(N/N=C/c1ccc([N+](=O)[O-])s1)c1cccc(Br)c1,67.4
Cc1c(O)ccc(C(=O)COc2ccc(F)cc2)c1O,-153.7*
CC(C)(C)Cc1nnc(NC(=O)c2ccc3c(c2)OCO3)s1,-112.0*
COc1ccccc1OCCSc1nnnn1C1CCCCC1,-81.4*
O=C(CCC1CCCC1)Nc1ccc(C(=O)NCc2cccnc2)cc1,71.9
CCN1CCN(c2ncnc3c2cnn3-c2ccc(Cl)cc2)CC1,-63.3*
Cc1nc2ccc(NC(=S)NCc3ccccc3)cc2nc1C,-80.3*
CCOc1ccc(C(=O)CSc2nnc(N)s2)cc1,-74.2*
O=C(CNc1ccccc1)N/N=C/c1c(O)ccc2ccccc12,68.6
Clc1ccc(Nc2ncnc3c2cnn3-c2ccccc2)cc1,-119.0*
SMILES,aSyn 5UTR act
COc1ccc(N2C(=O)c3ccccc3NC2(C)C)cc1,-69.3*
CCC(C)c1ccc(NC(=O)Nc2cccnc2)cc1 (stereo not given),-155.3*
O=C(c1ccc(COc2ccccc2[N+](=O)[O-])o1)N1CCCCCC1,-79.6*
O=C(Nc1ccc2ccccc2c1)c1cccc([N+](=O)[O-])c1,-112.7*
O=C(Cn1nc(C(=O)O)c2ccccc2c1=O)Nc1nc(-c2ccccc2)cs1,-70.9*
Cc1occc1C(=O)N/N=C/C(Br)=C\c1ccccc1,-108.0*
CC(C)(C)c1ccc(C(=O)Nc2ccc(C=C(C#N)C#N)cc2)cc1,-175.4*
CCCn1cnc2c(sc3nc4c(cc32)CSC(C)(C)C4)c1=O,-104.6*
C/[N+]([O-])=C/c1c(OCc2ccc(Cl)cc2Cl)ccc2ccccc12,-72.1*
Cc1cccc(-n2cnc(C(=O)NC3CCCCCC3)c2)n1,-100.9*
COc1cccc(C(=O)Nc2ccccc2)c1,-122.5*
COc1ccc(-c2coc3cc(OC)cc(OC)c3c2=O)cc1,-166.2*
S=c1nc(-c2ccccc2)[nH]n1-c1ccccc1,-142.7*
COc1ccc(-c2noc(-c3ccc(Cl)cc3)n2)cc1,-131.0*
O=C(CSc1nnc(-c2ccccc2Cl)o1)N1CCOCC1,-124.1*
N=c1oc2ccccc2cc1-c1nc2ccccc2c(=O)[nH]1,-165.4*
COc1ccc(OC)c(Nc2nc(NCCO)c3ccccc3n2)c1,-68.4*
O=C(Nc1ccc(OCC(F)(F)C(F)F)c(C(F)(F)F)c1)c1ccccc1,-100.7*
O=C(NCCCn1ccnc1)c1cc(-c2cccc(O)c2)on1,-64.6*
CCC1CCCCN1CC(O)Cn1c2ccccc2n2c(=O)cc(C)c(C#N)c12 (stereo not given),-63.8*
Cc1cccn2cc(-c3ccc4c(c3)NC(=O)CO4)nc12,-96.6*
Cc1c(C(=O)Nc2ccc3c(c2)OCO3)oc2ccccc12,-136.6*
COc1cc2nc(Nc3ccc(F)cc3)nc(N)c2cc1OC,-130.6*
COc1ccccc1-c1coc2cc(O)cc(O)c2c1=O,-71.1*
N=c1c2ccccc2nnn1-c1ccc(C(F)(F)F)cc1,-147.4*
SMILES,aSyn 5UTR act
Cc1ccc(C)c(NC(=S)c2ccccn2)c1,-113.7*
CC(C)c1ccc(/C=N/N2CCN(c3ccccn3)CC2)cc1,-121.9*
O=C(NCc1ccco1)C(=O)c1c[nH]c2ccccc12,-79.0*
Nc1nc(Nc2ccccc2)nc2ccccc12,-82.4*
COC(=O)c1ccc2c(c1)C(C)(C)C(/C=C/c1ccc(O)cc1)=[N+]2C,119.3
N#C/C(=C\c1cccs1)C(=O)Nc1nccs1,-74.6*
N#Cc1ccc(-c2cn3c(n2)SCC3)cc1,-143.8*
O=C(N/N=C/c1ccccn1)c1ccccc1,-89.8*
COc1ccccc1Nc1nc(-c2cccnc2)cs1,-109.8*
COc1ccccc1N1CCN(/N=C/C(Cl)=C/c2ccccc2)CC1,-158.9*
Cc1cnc(NC(=O)c2ccc(OCC3CCCO3)cc2)s1 (stereo not given),79.1
COc1ccccc1/C=C/C(=O)NC(=S)Nc1ccccn1,-125.7*

# High-throughput results: PubChem BioAssay, Broad Institute
